# Reference: paper PMC4336329 (PLoS ONE, 2015)
# About 14,000 (4.5%) of roughly 310,000 compounds showed an effect of 50% or more. Effects have a minus sign here. Shown is part of a subset that was picked to be rich in strong results.
# Target: human ether-à-go-go-related gene (hERG) potassium channel (human, UniProt Q12809)
# Assay: primary screen, population patch clamp on CHO cells stably expressing hERG; higher = less effect of the substance
# 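Also: peak tail current of the secondary pulse compared with the same well before compound.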
# Sequence of human ether-à-go-go-related gene (hERG) potassium channel (Q12809 whole entry, looked up): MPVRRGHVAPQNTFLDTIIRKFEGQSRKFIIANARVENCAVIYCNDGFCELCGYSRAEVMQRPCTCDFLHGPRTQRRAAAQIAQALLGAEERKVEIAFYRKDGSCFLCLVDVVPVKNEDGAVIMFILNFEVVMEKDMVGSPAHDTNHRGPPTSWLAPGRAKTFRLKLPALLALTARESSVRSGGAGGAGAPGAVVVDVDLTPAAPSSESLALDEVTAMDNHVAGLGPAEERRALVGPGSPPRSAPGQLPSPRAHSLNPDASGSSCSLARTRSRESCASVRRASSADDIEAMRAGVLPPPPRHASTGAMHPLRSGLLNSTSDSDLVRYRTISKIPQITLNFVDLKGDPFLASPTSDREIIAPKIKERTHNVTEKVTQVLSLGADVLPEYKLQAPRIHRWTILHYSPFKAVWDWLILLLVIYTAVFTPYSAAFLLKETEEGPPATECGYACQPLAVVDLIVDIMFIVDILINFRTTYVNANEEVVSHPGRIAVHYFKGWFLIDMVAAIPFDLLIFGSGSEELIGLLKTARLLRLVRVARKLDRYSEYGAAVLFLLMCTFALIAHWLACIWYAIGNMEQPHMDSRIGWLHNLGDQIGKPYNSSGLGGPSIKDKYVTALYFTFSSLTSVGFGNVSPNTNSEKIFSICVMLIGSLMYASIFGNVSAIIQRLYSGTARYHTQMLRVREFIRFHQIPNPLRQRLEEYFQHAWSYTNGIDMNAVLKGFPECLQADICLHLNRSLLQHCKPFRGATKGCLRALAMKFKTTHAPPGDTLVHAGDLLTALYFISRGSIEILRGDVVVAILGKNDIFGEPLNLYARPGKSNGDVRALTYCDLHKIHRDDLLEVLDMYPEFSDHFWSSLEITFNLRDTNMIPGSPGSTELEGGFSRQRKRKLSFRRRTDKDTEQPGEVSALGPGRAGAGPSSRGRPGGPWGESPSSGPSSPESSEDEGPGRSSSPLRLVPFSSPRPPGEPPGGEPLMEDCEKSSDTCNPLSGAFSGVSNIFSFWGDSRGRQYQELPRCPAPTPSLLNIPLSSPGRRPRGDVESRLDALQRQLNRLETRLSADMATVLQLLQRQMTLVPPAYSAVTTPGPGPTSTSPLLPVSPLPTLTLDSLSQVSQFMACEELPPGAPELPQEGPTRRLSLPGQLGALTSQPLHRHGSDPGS
row,SMILES,"hERG current change (%, negative = inhibition) at 10uM"
1,CN1CCN(c2ccc(C(F)(F)F)cc2NC(=O)c2ccco2)CC1,-54.5%
2,Cc1c(O)ccc2c(CN3CCN(Cc4ccccc4)CC3)cc(=O)oc12,-61.9%
3,CCCCCn1nc(C(=O)N(CCOC)c2c(N)n(CCCC)c(=O)[nH]c2=O)c2ccccc2c1=O,-3.44%
4,COc1ccc(OCC(=O)c2c(O)c3ccccc3oc2=O)cc1,-12.4%
5,CCOC(=O)C1CCN(Cc2ccc(F)cc2F)CC1,6.65%
6,CCCCN(CC)CCNC(=O)Cn1cc2c(n1)-c1c(oc(C(=O)N3CCCC3)c1C)CC2,-27.9%
7,CC(=O)c1cnc(Nc2nc(C)c3ccccc3n2)nc1C,17.3%
8,CC(=O)c1cccc(NC(=O)CSc2ccc(-c3ccccn3)nn2)c1,-13.6%
9,CCCN1CCN(CCCNC(=O)Cn2nc(-c3ccc(Cl)cc3)ccc2=O)CC1,-50.8%
10,CCC1Oc2ccc(C)cc2N(CC(=O)N2CCN(c3ccc(F)cc3)CC2)C1=O (stereo not shown),-54.1%
11,O=C(NCc1ccccc1)c1onc(CSc2ccc(F)cc2)c1C(=O)NCc1ccccc1,1.49%
12,COc1ccc(C2N(c3cc(Cl)ccc3OC)C(=O)C3CCCN32)cc1OC (stereo not shown),-4.91%
13,COc1ccc(-c2cc(CCCC(=O)NCCc3ccc(OC)cc3OC)no2)cc1,5.37%
14,CCOc1cc(CN2CCN(C(=O)c3ccco3)CC2)ccc1OC,-28.7%
15,CC(Cc1ccccc1Sc1ccccc1O)N(C)C.Cl (stereo not shown),-18.9%
16,O=C(C1CCN(S(=O)(=O)c2cccnc2)CC1)N1CCN(c2cccc(Cl)c2)CC1,-31.5%
17,CCC(c1nnnn1Cc1ccc(F)cc1)N1CCN(C)CC1 (stereo not shown),-1.38%
18,Cc1ccc(C(=O)COC(=O)CCC(=O)NC2CCCCC2)cc1C,14.8%
19,Cl.O=S(=O)(c1ccccc1)N(CC(O)CN1CCCCC1)c1ccccc1 (stereo not shown),-53.2%
20,CC1CCCN(CCC(=O)Nc2ccc3c(c2)CCC3)C1.Cl (stereo not shown),-33.5%
21,CCc1noc(C)c1C(=O)Nc1nc(-c2cccs2)cs1,-57%

row,SMILES,"hERG current change (%, negative = inhibition) at 10uM"
1,COc1ccc(CCNCc2ccc(SC)cc2)cc1,-73.2%
2,Cc1cc(OCCCn2ccnc2)ccc1[N+](=O)[O-].O=C(O)C(=O)O,-2.51%
3,Cc1ccc(-c2cc(C(=O)NCCCn3ccnc3)c3cc(Br)ccc3n2)o1,-73.8%
4,CC1(C)CC(O)CC(C)(C)N1CC(O)COCCOc1ccc(Br)cc1 (stereo not shown),-42.4%
5,CCn1c(C)nc2cc(C(=O)N/N=C/c3ccccc3C)ccc21,-12.8%
6,CCn1c(CCNC(=O)c2cccs2)nnc1SCC(=O)Nc1ccc(Cl)cc1,-49.7%
7,CCN(CC)CC(=O)NN=C(c1ccccc1)c1ccccc1,-77.6%
8,CCCCOc1ccc(-c2nnc(N)s2)cc1,2.84%
9,CC(C)c1ccc(N2C=Nc3ccc(C(C)C)cc3C2)cc1,-9.45%
10,CC(CCc1ccccc1)NCc1cccc2ccccc12.O=C(O)C(=O)O (stereo not shown),-60.9%
11,COc1ccc(N/C(N)=N/c2nc(C)cc(C)n2)c(OC)c1,-26.4%
12,O=C1C=C(Nc2cccc(Cl)c2)CC(c2ccco2)C1 (stereo not shown),-4.15%
13,COc1ccccc1C1C=C(c2ccc(Cl)cc2)Nc2nc(N3C(=O)CCC3=O)nn21 (stereo not shown),-32.8%
14,CCc1cc(C(=O)Nc2cc(Cl)ccc2N2CCN(C)CC2)sc1C,3.43%
15,CCCN1Cc2cccc(C(=O)NCc3ccccc3)c2C1=O,-34.9%
16,O=S(=O)(c1ccc(Cl)cc1)N1CCN2CCCC2C1 (stereo not shown),-6.01%
17,Cc1nc(-c2ccccc2)sc1C1(C)CC(c2ccc(C#N)cc2)=NO1 (stereo not shown),-3.07%
18,COCCNC(=O)C(=O)c1c(-c2ccccc2)[nH]c2ccccc12,1.69%
19,O=S(=O)(c1ccc2ccccc2c1)N1CCN=C1SCc1cccnc1,-43.9%
20,Cc1ccc(C(C(=O)NC2CCCC2)N(Cc2ccc3c(c2)OCO3)C(=O)c2snc(C(N)=O)c2N)cc1 (stereo not shown),10.7%
21,Cc1ccc(S(=O)(=O)c2nc(S(C)(=O)=O)sc2N2CCC3(CC2)OCCO3)cc1,-34.3%

row,SMILES,"hERG current change (%, negative = inhibition) at 10uM"
1,O=c1[nH]c(=O)n(Cc2ccco2)c(O)c1C=NCc1ccco1,3.46%
2,Cc1c(C(=O)Nc2ccccc2)sc2nc(-c3ccccc3)cn12,-4.89%
3,COC(=O)c1ccc(CSc2ccc3nnc(-c4ccc(OC)cc4)n3n2)o1,-44.2%
4,O=C(Nc1cccc(C(F)(F)F)c1)c1cccnc1N1CCCC1,13.2%
5,CCCCC(C(=O)O)C(C)CC(=O)NNC(=O)c1ccco1 (stereo not shown),13.2%
6,Cc1c(CCOC(=O)CC23CC4CC(CC(C4)C2)C3)sc[n+]1CC(=O)c1ccc(Br)cc1.[Br-],-75.1%
7,c1ccc(SCCOCCN2CCc3ccccc3C2)cc1,-75.3%
8,c1cc2c(cc1-c1[nH]ncc1CN1CC3C[C@@H]4CC1C[C@H](C3)C4)OCO2,-44.3%
9,COc1ccc(-n2nnc3c(SCC(=O)Nc4ccc5c(c4)OCCO5)ncnc32)cc1,0.643%
10,O/N=C1/C2C3CC4C5C3C1C5C1(OCCO1)C42 (stereo not shown),4.44%
11,CC(=O)c1ccc(-n2nncc2-c2ccc([N+](=O)[O-])cc2)cc1,-53.3%
12,CC(C)CC(NS(=O)(=O)c1cccc(C(=O)O)c1)C(=O)O (stereo not shown),44.6%
13,O=C(NC1CCCCC1)N1CCCC(c2nc(-c3cccs3)no2)C1 (stereo not shown),-10.5%
14,CN1/C(=C\C=C(/C#N)C(=O)Nc2ccc(Cl)cc2)C(C)(C)c2ccccc21,13%
15,CC1CCCCN1CCNC(=O)CN1C(=O)CSc2ccc(S(=O)(=O)N3CCCCC3)cc21 (stereo not shown),-17.6%
16,COc1ccc2[nH]c(C)c(C(=O)CN3CCN(C/C=C/c4ccccc4)CC3)c2c1,-25.8%
17,N#Cc1cccc(S(=O)(=O)NCC(=O)NCc2ccc3c(c2)OCO3)c1,5.51%
18,CN(CCc1nc2ccc(Cl)cc2[nH]1)Cc1nc(CC2CC2)no1,-50.8%
19,COc1ccc(-n2cc(CNCCCn3ccnc3)c(-c3ccccc3Cl)n2)cc1,-44.9%
